# Data as given in PubChem BioAssay AID686979 (National Center for Advancing Translational Sciences (NCATS), 2013).
# Among all 420,000 compounds or so, about 50,000 (12%) were called active. Roughly 26% stayed inconclusive and do not appear here. The list comes from a sample in which actives are over-represented; it also holds similar structures and randomly drawn compounds. Unmarked numbers belong to inactive results. Calls follow the shape of the dose curve; as a rule, active = well fitted inhibition curve with a large enough effect; inconclusive = small, poorly fitted or top-dose-only effect; inactive = flat fitted curve, though single readings scatter.
# Assay: qHTS for Inhibitors of human tyrosyl-DNA phosphodiesterase 1 (TDP1): qHTS in cells in presence of CPT; also: nearly all actives have a fitted effect of over 55% in size
# Details: chicken DT40 Tdp1-/-;hTDP1 cells + 20 nM CPT, ATP luminescence, 48 h; series mostly up to 46.2 µM; activity change, negative = growth inhibition: at the top concentration
# How it was run: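 Chicken DT40 Tdp1-/- cells complemented with human TDP1, 400 cells/well, exposed to compounds plus 20 nM camptothecin for at least 48 h at 37 C; viability read as ATP content by CellTiter-Glo luminescence.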
# % is scaled to controls: 0 for no effect and ±100 for the full control effect; potency is read from the fitted curve at half-maximal effect.
Compound,"activity change, negative = growth inhibition",Potency
CC[C@]12c3[nH]c4ccc(Cl)cc4c3CCN1C(=O)[C@@H](CC(=O)NCCCOC)C[C@@H]2C(=O)N1CCN(C(=O)C2CC2)CC1,-25.7%,–
COc1ccc(-c2nn(-c3ccccc3)cc2/C=C\C(=O)Nc2ccc(C(=O)O)cc2)cc1,–,23.1 µM (active)
COC(=O)Cn1cnc2scc(-c3ccc(C)c(C)c3)c2c1=O,7.8%,–
CCN1C(=O)[C@H]2[C@@H](c3ccc(SC4CCCCC4)c(OC)c3)N[C@@](Cc3ccccc3)(C(=O)OC)[C@H]2C1=O,–,16.4 µM (active)
COc1ccc(S(=O)(=O)N2CCN(C(=S)NCC3CCCO3)CC2)cc1OC (stereo not given),6.64%,–
CSc1ncccc1C(=O)Nc1cccc(S(=O)(=O)N2CCOCC2)c1,1.28%,–
CCOc1ccc(/C=C(\C#N)c2nc3ccccc3c(=O)[nH]2)cc1OC,-12.3%,–
Cc1nn2cc(-c3ccc(Cl)cc3)cnc2c1Br,18.4%,–
Cc1cccc(C)c1NC(=O)CNC(=O)c1c(C)nn(-c2ccccc2)c1C,-8.65%,–
O=C(CNCCC1=CCCCC1)Nc1ccccc1N1CCCCCC1,–,20.6 µM (active)
O=C1C2C3C=CC(C3)C2C(=O)N1c1ncc([N+](=O)[O-])s1 (stereo not given),23.9%,–
CCCCCN(C(=O)CCC(=O)OCC(=O)NC1CCC(C)CC1)c1c(N)n(CCCC)c(=O)[nH]c1=O (stereo not given),-3.19%,–
CC(=O)c1c(C)n(-c2ccc(N(C)C)cc2)c2ccc(OCC(N)=O)cc12,–,18.4 µM (active)
C[C@@H]1NS(=O)(=O)c2cc(Cl)ccc2O[C@@H]1c1ccccc1,-1.11%,–
CCn1c(SCC(=O)NC2=NCCS2)nnc1C(C)NC(=O)c1ccccc1F (stereo not given),6.99%,–
CCc1cc2c(SCC(=O)Nc3ncc(Cl)c(C)c3Cl)ncnc2s1,-29.6%,–
CCC(CO)Oc1cc(NC(=O)c2cccc(F)c2)c2ncn(C(C)C)c2c1 (stereo not given),-26.9%,–
O=C(NC1CCCC1)C1c2ccccc2OCC(=O)N1Cc1ccccc1 (stereo not given),-18.2%,–
CC1CCCC(NC(=O)COC(=O)[C@@H]2CC(O)CN2S(=O)(=O)c2ccc3c(c2)OCCO3)C1C (stereo not given in full),-19.9%,–
Nc1ncc(S(=O)(=O)Nc2ccc(OC(F)(F)F)cc2)cn1,1.29%,–
CC(=O)c1sc(NC(=O)c2ccc(C)cc2)nc1C,1.92%,–
CC(=O)N(C)c1ccc(NC(=O)Nc2cccc3ccccc23)cc1,1.68%,–

Compound,"activity change, negative = growth inhibition",Potency
COC(=O)C1(C)CC1(c1ccccc1)c1ccccc1 (stereo not given),-29.8%,–
O=C(NCCS(=O)(=O)N1CCN(c2ccccc2)CC1)c1cc(=O)c2ccccc2o1,-29.6%,–
O=C(NCc1ccccc1)C1CCN(C(=O)Cc2ccccc2)CC1,13%,–
Cc1cccc(NC(=O)CSc2nc(-c3ccco3)cc(C(F)(F)F)n2)c1C,–,10.3 µM (active)
CO/N=C/c1cn(-c2ccc(Cl)cc2)nn1,-1.57%,–
CCc1ccc(NC(=O)c2cc(S(=O)(=O)N3CCCC(C)C3)cn2C)cc1 (stereo not given),-0.46%,–
COC(=O)c1ccc(NS(=O)(=O)c2cc3c4c(c2)C(C)C(=O)N4CCC3)cc1 (stereo not given),-7.26%,–
COc1cc(N)c(Cl)cc1C(=O)OCC(=O)c1ccc2c(c1)NC(=O)CO2,-24.7%,–
CCNCc1cc2cc(C)ccc2[nH]c1=O,–,18.4 µM (active)
Cc1cc(CNC(=O)C2CCC(=O)N(CCc3ccc(Cl)cc3)C2)no1 (stereo not given),-10%,–
CCn1c(=O)c(=O)[nH]c2c(=O)oc3ccc(S(=O)(=O)Nc4ccc(OC)cc4)cc3c21,0.32%,–
CC(=O)N1CCC2(CCCN(Cc3ccc(C#N)cc3)C2)CC1,5.78%,–
Cc1ccc(-n2c(C)cc(C(=O)CSc3nnc4ccccn34)c2C)cc1,–,23.1 µM (active)
COc1ccccc1C(=O)OCC(=O)Nc1cccc(S(=O)(=O)NC2=NCCCCC2)c1,-3.79%,–
CC1CCCCC1NC(=O)/C(C#N)=C/C=C/c1ccccc1[N+](=O)[O-] (stereo not given),–,10.3 µM (active)
CC(NC(=O)c1ccccc1C(=O)O)c1ccc(-n2ccnc2)cc1 (stereo not given),7.73%,–
O=C(CSc1nc(O)c(Cc2ccccc2)c(=O)[nH]1)Nc1nc2c(s1)CCCC2,-15.5%,–
Brc1ccc(Nc2c3c(nc4ncnn24)CCC3)cc1,–,25.9 µM (active)
c1csc(-c2nnc(COc3ncnc4sccc34)o2)c1,-2.84%,–
Cc1ccccc1CSCCNC(=O)C1CCN(S(=O)(=O)Cc2ccccc2)CC1,-2.3%,–
CC(=O)N1CCC2(CCCN(Cc3ccccc3)C2)CC1,10.1%,–
CCC1CN(CCNC(=O)c2cccnc2C)Cc2cc(OC)ccc2O1 (stereo not given),21.1% [at 9.04 µM],–

Compound,"activity change, negative = growth inhibition",Potency
CNC(=O)COC(=O)c1cc(-c2ccc(OC)cc2)nc2ccccc12,-3.71%,–
Cc1ccc(C(=O)N/C(=C\c2cccs2)C(=O)NCCc2ccccn2)cc1C,-4.71%,–
CCOC(=O)N1CCN(S(=O)(=O)c2ccc(C(=O)Nc3ccc(F)cc3F)cc2)CC1,–,2.59 µM (active)
Cc1cccc(NC(=O)c2ccc([N+](=O)[O-])o2)c1,–,16.4 µM (active)
CCc1cccc(-n2nnc(-c3nsc(NC(=O)c4ccc(C)cc4)n3)c2C)c1,–,9.2 µM (active)
CCOC(=O)c1ccccc1NC(=S)N1CCC(C(N)=O)CC1,1.5%,–
O=C(COC(=O)c1ccccc1NC(=O)c1ccco1)Nc1ccc2c(c1)OC(F)(F)O2,-10.2%,–
CCOC(=O)C1CCN(C(=O)C2CCCN(S(=O)(=O)c3ccc(OC)c(Cl)c3)C2)CC1 (stereo not given),–,16.4 µM (active)
O=[N+]([O-])c1ccccc1SNc1ccccn1,–,20.6 µM (active)
Cc1ccc(NC(=S)NC(NC(=O)Cc2cccc3ccccc23)C(Cl)(Cl)Cl)cc1 (stereo not given),13.1%,–
O=C(Nc1ccccn1)C1CCN(S(=O)(=O)c2ccc3c(c2)OCCO3)CC1,-7.52%,–
CCCCN(C)C(=O)c1ccc2c(c1)N(CC)C(=O)c1ccccc1S2(=O)=O,-26.8%,–
O=C(c1cc(COc2cccc(C(F)(F)F)c2)on1)N1CCSCC1,-23.1%,–
CCn1c(SC(C)C(=O)Nc2ccc(N3CCOCC3)cc2)nnc1-c1ccco1 (stereo not given),-14.6%,–
O=C(CCNC(=O)c1ccccc1Cl)NN=Cc1ccco1,3.9%,–
COc1ccccc1NC(=S)NC(=O)C(C)C,15.3%,–
CC(C)c1nc(CNC(=O)CC2C(=O)NCCN2Cc2cccc(F)c2F)cs1 (stereo not given),-8.63%,–
C=CCN1C(=O)C(O)(CC(=O)c2ccc(Cl)cc2)c2ccccc21 (stereo not given),–,18.4 µM (active)
Cc1ccc2c(NC(=O)C3CC3)cccc2n1,-3.12%,–
CC1CCCCN1CC(=O)NCc1ccc2c(c1)OCO2 (stereo not given),-6.16%,–
Cc1ccc(-c2ccc(=O)n(CC(=O)NCCCN3CCCCC3)n2)cc1,-0.122%,–
